Common to all, as to design: scale not given: direction of the effect not stated beside the values
For test [1], the target named is Protein translocase subunit SecA (Escherichia coli (strain K12)) (UniProt P10408). Description: Assay to Identify E. coli SecA ATPase Inhibitors. In kind it is functional. Particulars: 30 µM.
Test [2] has as its target T1, Ubiquitin-activating enzyme e1, putative (Leishmania donovani (strain BPK282A1)) (UniProt E9BSI1).
T1 sequence (whole entry): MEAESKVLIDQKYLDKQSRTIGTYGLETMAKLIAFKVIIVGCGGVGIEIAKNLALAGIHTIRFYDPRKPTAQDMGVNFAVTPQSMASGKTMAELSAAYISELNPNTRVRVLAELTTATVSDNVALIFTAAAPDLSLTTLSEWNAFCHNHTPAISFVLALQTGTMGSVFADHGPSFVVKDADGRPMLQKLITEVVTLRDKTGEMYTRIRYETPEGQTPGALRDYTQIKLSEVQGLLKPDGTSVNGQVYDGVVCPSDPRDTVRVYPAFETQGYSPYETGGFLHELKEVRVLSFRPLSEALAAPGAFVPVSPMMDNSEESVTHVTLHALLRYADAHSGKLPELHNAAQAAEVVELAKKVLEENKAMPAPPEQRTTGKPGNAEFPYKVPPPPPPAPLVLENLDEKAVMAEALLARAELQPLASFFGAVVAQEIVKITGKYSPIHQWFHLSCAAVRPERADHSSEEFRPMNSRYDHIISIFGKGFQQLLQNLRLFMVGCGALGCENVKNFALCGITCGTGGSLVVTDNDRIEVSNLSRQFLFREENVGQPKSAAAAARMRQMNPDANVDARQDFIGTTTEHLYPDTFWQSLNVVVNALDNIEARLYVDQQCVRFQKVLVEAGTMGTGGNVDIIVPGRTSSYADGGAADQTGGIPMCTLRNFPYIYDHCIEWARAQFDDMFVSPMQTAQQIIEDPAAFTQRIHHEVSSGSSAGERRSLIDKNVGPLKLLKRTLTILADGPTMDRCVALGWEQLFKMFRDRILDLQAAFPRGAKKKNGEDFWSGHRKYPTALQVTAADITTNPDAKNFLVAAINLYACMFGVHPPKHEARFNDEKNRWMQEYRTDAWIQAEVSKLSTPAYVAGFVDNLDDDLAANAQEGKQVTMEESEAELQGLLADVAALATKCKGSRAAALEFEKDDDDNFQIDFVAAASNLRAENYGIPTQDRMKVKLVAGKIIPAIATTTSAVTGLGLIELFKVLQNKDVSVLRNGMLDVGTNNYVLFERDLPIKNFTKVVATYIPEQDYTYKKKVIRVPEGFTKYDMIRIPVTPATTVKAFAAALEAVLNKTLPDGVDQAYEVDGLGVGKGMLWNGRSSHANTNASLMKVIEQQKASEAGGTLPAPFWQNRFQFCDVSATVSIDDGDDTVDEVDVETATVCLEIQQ
Description: Leishmania donovani Ubiquitin Activating Enzyme (LdE1). Format: functional. Particulars: 30 µM.

Test [3] addresses AMP-activated protein kinase, AMPK (Homo sapiens) (UniProt P54646+O43741+P54619+Q9UGJ0+Q9Y478+Q13131+Q9UGI9). Description: AMP-dependent Kinase enzyme assay. An in vitro enzyme assay that detects ADP turnover that is directly proportional to AMPK activity. This uses naive AMPK that is activated during the assay with MK-8722. Format: functional. Particulars: 30 µM.
Test [4] concerns the target Sialic acid-binding Ig-like lectin 9 (Homo sapiens) (UniProt Q9Y336). Description: Hs-Siglec9 ALPHAscreen SOP 20170721. Particulars: 10 µM.
Another test concerns Trypanosoma cruzi. Description: Trypanosoma cruzi phosphomannomutase and mannose-1-phosphate guanylyltransferase assay. Format: functional. Particulars: 10 µM.
Test [5] addresses T2, Arginase-2, mitochondrial (Homo sapiens) (UniProt P78540).
T2 sequence (whole entry): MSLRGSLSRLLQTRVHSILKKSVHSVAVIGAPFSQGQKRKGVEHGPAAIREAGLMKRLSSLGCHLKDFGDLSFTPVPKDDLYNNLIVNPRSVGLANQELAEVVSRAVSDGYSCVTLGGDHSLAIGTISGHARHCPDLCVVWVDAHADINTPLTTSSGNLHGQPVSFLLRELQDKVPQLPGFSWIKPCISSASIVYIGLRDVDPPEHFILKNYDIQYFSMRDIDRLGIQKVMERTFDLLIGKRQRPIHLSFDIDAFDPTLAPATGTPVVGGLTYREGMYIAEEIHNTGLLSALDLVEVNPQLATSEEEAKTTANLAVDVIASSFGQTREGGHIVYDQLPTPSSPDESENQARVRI
Description: in vitro enzyme assay to detect the production of urea directly proportional to the activity of Arginase II. Also: in the data most compounds retested in dose-response had high values. In kind it is functional. Particulars: 33.3 µM.

For test [6], the target named is T3, Proteasome subunit beta (Trypanosoma cruzi) (UniProt O96673).
T3 sequence (whole entry): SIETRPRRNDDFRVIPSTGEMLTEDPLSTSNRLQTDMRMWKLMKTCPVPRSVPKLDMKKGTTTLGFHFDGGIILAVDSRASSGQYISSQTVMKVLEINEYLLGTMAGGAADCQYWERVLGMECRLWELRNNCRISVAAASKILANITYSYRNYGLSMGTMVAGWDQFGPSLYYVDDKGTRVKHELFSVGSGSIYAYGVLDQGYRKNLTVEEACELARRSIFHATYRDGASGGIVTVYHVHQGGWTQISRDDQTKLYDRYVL
Description: Trypanosoma cruzi proteasome chymotrypsin-like activity (TcProtChymo) assay. Also: in the data most compounds retested in dose-response had high values. Format: functional. Particulars: 9.37 µM.

The species entered for another test is Homo sapiens. Description: To identify inhibition of the IFN signalling (Jak-Stat) pathway via expression of an eGFP reporter gene under the control of an IFN-stimulated response element (ISRE) containing MxA promoter. In kind it is functional. Particulars: 30 µM.
For test [7], the target named is T4, Tyrosyl-tRNA synthetase, putative (Trypanosoma cruzi (strain CL Brener)) (UniProt Q4DSP6).
T4 sequence (whole entry): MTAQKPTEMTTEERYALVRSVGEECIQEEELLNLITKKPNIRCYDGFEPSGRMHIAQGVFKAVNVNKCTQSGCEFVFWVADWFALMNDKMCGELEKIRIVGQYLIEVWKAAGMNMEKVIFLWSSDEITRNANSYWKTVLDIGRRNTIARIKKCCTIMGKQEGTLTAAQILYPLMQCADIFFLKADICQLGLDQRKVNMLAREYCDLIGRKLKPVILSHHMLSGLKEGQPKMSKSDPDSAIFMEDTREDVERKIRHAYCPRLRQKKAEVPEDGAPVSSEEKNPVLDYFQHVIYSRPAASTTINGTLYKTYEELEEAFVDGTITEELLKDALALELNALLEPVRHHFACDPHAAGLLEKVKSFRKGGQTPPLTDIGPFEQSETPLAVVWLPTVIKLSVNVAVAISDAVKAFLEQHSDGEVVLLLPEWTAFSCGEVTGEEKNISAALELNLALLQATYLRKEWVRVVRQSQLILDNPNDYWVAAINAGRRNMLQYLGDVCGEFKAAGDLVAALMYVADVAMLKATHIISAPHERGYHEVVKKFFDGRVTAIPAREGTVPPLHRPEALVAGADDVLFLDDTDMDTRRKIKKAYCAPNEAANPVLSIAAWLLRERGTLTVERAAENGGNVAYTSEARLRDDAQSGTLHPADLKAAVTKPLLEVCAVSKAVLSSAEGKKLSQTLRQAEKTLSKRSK
Description: Trypanosoma cruzi tyrosyl tRNA synthetase (TcYRS) _High Tyrosine SOP. Also: in the data most compounds retested in dose-response had high values. In kind it is functional. Particulars: 30 µM.

For test [8], the target named is T4, Tyrosyl-tRNA synthetase, putative (Trypanosoma cruzi (strain CL Brener)). Description: Trypanosoma cruzi tyrosyl tRNA synthetase (TcYRS) SOP. Format: functional. Particulars: 30 µM.
The target in test [9] is Chromo domain-containing protein 1 (Saccharomyces cerevisiae (strain ATCC 204508 / S288c) (Baker's yeast)) (UniProt P32657). Description: ScCHD-1 Enzyme Inhibition Assay. Also: in the data most compounds retested in dose-response had high values. Format: functional. Particulars: 30 µM.
Chromo domain-containing protein 1 (Saccharomyces cerevisiae (strain ATCC 204508 / S288c) (Baker's yeast)), sequence (P32657 whole entry, the tested form may be a part): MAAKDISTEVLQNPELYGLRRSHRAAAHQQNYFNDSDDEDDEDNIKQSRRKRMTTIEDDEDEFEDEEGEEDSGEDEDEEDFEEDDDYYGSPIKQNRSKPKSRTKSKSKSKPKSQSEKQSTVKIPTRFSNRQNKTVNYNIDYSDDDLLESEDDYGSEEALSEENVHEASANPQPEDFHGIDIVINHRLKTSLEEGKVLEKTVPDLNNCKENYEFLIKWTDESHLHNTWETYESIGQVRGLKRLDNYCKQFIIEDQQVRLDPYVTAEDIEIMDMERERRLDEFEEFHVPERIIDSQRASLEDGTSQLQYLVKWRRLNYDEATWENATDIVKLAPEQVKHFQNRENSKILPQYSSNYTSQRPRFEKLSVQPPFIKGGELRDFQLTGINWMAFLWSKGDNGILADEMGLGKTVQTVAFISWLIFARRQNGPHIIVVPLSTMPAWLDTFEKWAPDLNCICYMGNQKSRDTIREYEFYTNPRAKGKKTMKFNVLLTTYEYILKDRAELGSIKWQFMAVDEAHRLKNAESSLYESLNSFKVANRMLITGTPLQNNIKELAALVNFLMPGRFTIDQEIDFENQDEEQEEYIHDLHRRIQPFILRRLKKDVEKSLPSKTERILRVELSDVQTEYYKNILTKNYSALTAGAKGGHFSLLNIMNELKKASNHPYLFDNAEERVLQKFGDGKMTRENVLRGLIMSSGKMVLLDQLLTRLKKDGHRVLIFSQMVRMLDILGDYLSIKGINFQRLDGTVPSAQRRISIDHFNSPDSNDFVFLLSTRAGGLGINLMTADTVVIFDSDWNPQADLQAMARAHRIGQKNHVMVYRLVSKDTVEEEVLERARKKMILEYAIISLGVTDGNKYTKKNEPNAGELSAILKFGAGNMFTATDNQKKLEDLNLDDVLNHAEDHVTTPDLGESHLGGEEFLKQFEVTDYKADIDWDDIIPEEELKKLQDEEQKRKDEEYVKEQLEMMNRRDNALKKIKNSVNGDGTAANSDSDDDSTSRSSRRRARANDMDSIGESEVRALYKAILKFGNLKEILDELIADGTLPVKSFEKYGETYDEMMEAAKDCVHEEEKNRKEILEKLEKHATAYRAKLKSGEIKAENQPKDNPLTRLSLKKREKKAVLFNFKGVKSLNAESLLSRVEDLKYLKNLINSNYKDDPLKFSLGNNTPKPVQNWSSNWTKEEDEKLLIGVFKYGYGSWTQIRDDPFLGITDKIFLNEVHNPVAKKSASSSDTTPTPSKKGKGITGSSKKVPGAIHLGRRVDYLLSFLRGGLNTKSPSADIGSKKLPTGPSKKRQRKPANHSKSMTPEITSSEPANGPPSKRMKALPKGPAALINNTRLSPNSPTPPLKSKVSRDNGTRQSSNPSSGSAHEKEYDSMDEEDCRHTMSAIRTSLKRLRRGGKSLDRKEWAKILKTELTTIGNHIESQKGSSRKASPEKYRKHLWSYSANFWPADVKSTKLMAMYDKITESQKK

For some of these results: Measured potencies and affinities stand elsewhere.

Sialic acid-binding Ig-like lectin 9 (Homo sapiens), sequence (Q9Y336 whole entry): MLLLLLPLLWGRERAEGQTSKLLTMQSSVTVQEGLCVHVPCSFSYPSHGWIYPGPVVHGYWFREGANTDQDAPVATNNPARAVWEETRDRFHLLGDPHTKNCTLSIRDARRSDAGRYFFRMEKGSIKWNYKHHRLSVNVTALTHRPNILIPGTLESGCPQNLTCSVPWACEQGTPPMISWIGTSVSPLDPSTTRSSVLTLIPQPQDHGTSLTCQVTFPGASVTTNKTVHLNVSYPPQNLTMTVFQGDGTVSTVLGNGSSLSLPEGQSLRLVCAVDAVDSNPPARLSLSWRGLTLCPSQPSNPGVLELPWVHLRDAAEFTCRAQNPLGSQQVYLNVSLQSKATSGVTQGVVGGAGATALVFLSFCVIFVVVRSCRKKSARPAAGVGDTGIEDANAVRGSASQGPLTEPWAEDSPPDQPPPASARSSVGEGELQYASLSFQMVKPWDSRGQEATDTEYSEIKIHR
Protein translocase subunit SecA (Escherichia coli (strain K12)), sequence (P10408 whole entry): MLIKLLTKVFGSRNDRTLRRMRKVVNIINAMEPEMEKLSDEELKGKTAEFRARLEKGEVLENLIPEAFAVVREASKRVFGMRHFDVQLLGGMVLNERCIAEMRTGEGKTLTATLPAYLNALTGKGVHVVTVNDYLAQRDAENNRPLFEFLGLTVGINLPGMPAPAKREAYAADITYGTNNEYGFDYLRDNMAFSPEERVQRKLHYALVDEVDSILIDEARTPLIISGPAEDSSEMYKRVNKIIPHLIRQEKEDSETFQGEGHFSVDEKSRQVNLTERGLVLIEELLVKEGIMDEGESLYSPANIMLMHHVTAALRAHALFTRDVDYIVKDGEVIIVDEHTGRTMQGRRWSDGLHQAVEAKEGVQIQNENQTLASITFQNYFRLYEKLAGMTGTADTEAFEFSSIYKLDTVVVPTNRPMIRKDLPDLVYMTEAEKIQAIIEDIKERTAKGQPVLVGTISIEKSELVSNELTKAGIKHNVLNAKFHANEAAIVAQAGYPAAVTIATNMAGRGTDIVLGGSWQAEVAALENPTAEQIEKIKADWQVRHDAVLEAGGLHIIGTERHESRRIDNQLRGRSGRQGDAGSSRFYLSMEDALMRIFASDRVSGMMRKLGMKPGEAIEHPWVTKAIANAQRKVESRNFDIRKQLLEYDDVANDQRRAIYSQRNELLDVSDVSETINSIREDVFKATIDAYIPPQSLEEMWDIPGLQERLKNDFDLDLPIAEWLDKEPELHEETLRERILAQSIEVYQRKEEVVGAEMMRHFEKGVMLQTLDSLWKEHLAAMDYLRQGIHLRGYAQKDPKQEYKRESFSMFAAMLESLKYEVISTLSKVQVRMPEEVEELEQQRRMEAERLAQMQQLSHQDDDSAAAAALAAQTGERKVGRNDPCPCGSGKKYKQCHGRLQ

For `CCCN1CCN(C(=O)c2scnc2C)CC1`, the Percent Effect is -7.16% in test [1]; 10.5% in test [2]; 0.673% in [3]; 9.57% in [4]; 2.82% in the test with Trypanosoma cruzi; 0% in test [5]. Also, the Percent Effect in test [6] is 9.3%; in the test listed under Homo sapiens it was -10.2%; in test [7], 1.06%; in test [8] it was 10.4%; in test [9], -4.16%.
For the molecule `CCOC(=O)NC(C(=O)NCc1ccc(N2CCCCC2)nc1)C(C)C` (stereo unspecified), the Percent Effect in test [1] is -0.611%; in test [2], 13.5%; in [3] it was -4%; in test [4] it was -4.82%; in the test on Trypanosoma cruzi it was -5.94%; in [5] it was 0%. Moreover, the Percent Effect in test [6] is 13.9%; in the test listed under Homo sapiens, 28.9%; in test [7], 3.45%; in test [8], 16.1%; in [9] it was -3.65%.
With `Cc1cc(C(=O)N2CCCC(n3cncn3)C2)c(C)n1C1CC1` (stereo unspecified), the Percent Effect is -2.41% in test [1]; -3.8% in test [2]; 2.66% in test [3]; 1.98% in [4]; 1.54% in the test with Trypanosoma cruzi; 2.37% in [5]. Further, the Percent Effect in test [6] is -1.54%; in the test listed under Homo sapiens it was -3.71%; in test [7] it was 2.08%; in test [8] it was 2.53%; in [9] it was 11.1%.
Regarding `Cc1ccc(-c2cc(CNC(=O)N3CCOC(C)C3)on2)cc1` (stereo unspecified), the Percent Effect in test [1] is 0.724%; in [2] it was 8.11%; in test [3], 7.2%; in test [4] it was -10.1%; with Trypanosoma cruzi, -4.92%; in test [5], 3.88%. The Percent Effect in test [6] was 7.54%; in the test filed under Homo sapiens, 20.6%; in test [7] it was 6.93%; in test [8], 13.4%; in test [9], -5.48%.
For the molecule `CN1CCc2c(C#N)c(NCCCN3CCOCC3)n3cnnc3c2C1`, the Percent Effect in test [1] was -3.76%; in test [2] it was 10.5%; in test [3], 2.8%; in [4], 1.44%; with Trypanosoma cruzi it was -1.46%; in [5], -1.18%. In addition, the Percent Effect in test [6] was 13.7%; in the test filed under Homo sapiens it was -9.43%; in [7] it was 4.25%; in [8], 10.4%; in [9], -1.19%.
Take `Cc1nc(CN2C[C@@H]3CN(C(=O)c4cnccn4)C[C@@H]3C2)cs1`: the Percent Effect in [1] is -1.57%; in test [2] it was 5.48%; in test [3], 0.106%; in [4], 5.75%; in the test with Trypanosoma cruzi, -1.79%; in test [5], -2.79%. Moreover, the Percent Effect is 7.45% in test [6]; 7.67% in the test listed under Homo sapiens; 5.21% in test [7]; 16.1% in test [8]; -3.57% in [9].
`Cc1cnn(CC2CCCN2C(=O)c2cccc(-n3cnnn3)c2)c1` (stereo unspecified): the Percent Effect in test [1] is -0.0058%; in [2] it was 2.53%; in [3], 6.56%; in test [4], 4.88%; in the test on Trypanosoma cruzi, -1.79%; in test [5], 6.08%. Further, the Percent Effect in test [6] is -0.573%; in the test filed under Homo sapiens, 13.2%; in [7], 2.46%; in test [8], 1.27%; in [9] it was -1.78%.
On to `COc1ccnc(N2CCN(C(=O)NCc3ccc(C)s3)CC2)n1`, for which the Percent Effect was -4.33% in test [1]; 15.6% in test [2]; 6.59% in [3]; 2.69% in [4]; 4.6% in the test on Trypanosoma cruzi; 1.47% in [5]. For the same molecule, the Percent Effect in test [6] was 5.42%; in the test listed under Homo sapiens, -2.65%; in test [7], 5.71%; in [8] it was 18.8%; in [9] it was -0.255%.
For the molecule `O=C(NCc1cnc2n1CCN(CC1CC1)CC2)C1CCC1`, the Percent Effect in [1] is -2.75%; in test [2] it was 13.5%; in test [3] it was -7.3%; in test [4] it was 21.4%; in the test on Trypanosoma cruzi it was 4.79%; in test [5], 18.1%. Also, the Percent Effect was 7.47% in test [6]; -8.45% in the test listed under Homo sapiens; 6.45% in [7]; 16.1% in test [8]; -4.7% in test [9].
On to `Cc1csc(C2CCCN(C(=O)c3cnc[nH]3)C2)n1` (stereo unspecified), for which the Percent Effect is -3.16% in test [1]; 10.8% in test [2]; -8.22% in test [3]; 15.3% in test [4]; 3.11% with Trypanosoma cruzi; -4.41% in [5]. The Percent Effect in [6] was 3.42%; in the test listed under Homo sapiens, 32.5%; in test [7], 5.42%; in test [8], 18.5%; in test [9], -10.5%.
Turning to `CCc1nc(C2CCCN2Cc2nccn2Cc2ccccc2)no1` (stereo unspecified), the Percent Effect in [1] was -0.608%; in [2] it was 0%; in test [3] it was 1.64%; in test [4] it was 13.2%; with Trypanosoma cruzi, 2.25%; in test [5] it was 0.21%. Moreover, the Percent Effect in test [6] was 9.13%; in the test listed under Homo sapiens, 10.5%; in [7], 2.86%; in test [8], 2.35%; in [9], 4.26%.

For the origin of these results see ChEMBL document CHEMBL3988442, “University of Dundee, Small-Polar-MMV Screening Library” (2021).
